The list is not random: actives were taken first. Their share in the collection is about 5.5%.
Integrin act MD: activators of alpha7 integrin expression for muscular dystrophy; hit rate 0.064% among 350,000; AID 624291; alpha7betagal myoblasts, beta-gal FDG fluorescence, 48 h; Potency, µM (top dose mostly 38.3 µM), inactives show top-dose activation, hits mostly activators;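 further: 100% = response of the positive control SU9516; nearly all actives have a fitted effect of over 60% in size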
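Alpha7betagal+/- myoblasts (passage 13) were plated 16-24 hr, then exposed to compounds (1:260 dilution of DMSO stock) for 48 hours at 37C. After MPER lysis, β-galactosidase reporter activity was read as FDG fluorescence (ex 480/em 540) after 30 minutes.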
Mito fusion act: mitochondrial division inhibition or fusion activation | S. cerevisiae fusion-defective mutant growth rescue, CellTiterGlo 48 h | Potency, µM (highest dose often 46.1 µM), for the others: at the top dose growth rescue (activation), hits mostly activators | hit rate 0.23% among 320,000 | AID 485298; further: % of control where 0% means no effect; nearly all actives have a fitted effect of over 45% in size
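Temperature-sensitive fusion-defective S. cerevisiae (e.g. fzo1-1, mgm1-5) were grown with compound in YPEG medium (3% ethanol, 3% glycerol) for 48 hours at 37C. Growth rescue was measured as viability by CellTiterGlo luminescence after 10 minutes at ambient.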
BCR signal inh: inhibitors of chronic active B-cell receptor signaling; ABC-DLBCL IkBa-CBG/CBR reporter, luminescence ratio, 4 h; Potency, µM (titrated, usually from 46.1 µM), inactives show top-dose activity change, negative = inhibition, actives largely listed as inhibitors; hit rate 0.05% among 340,000; AID 493014; active means well fitted inhibition curve with a large enough effect in the signal ratio, with a control signal flat, not every such curve was filed as active; inconclusive means small, poorly fitted or top-dose-only effect, or effect the other way, or a change in a side signal; the % refers to the signal ratio;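 further: plate controls were basal doxycycline-induced cells for no effect and cells given 10 µM MG132 for full effect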
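Compounds up to 46 uM were incubated four hours with TMD8 cells whose green CBG68 luciferase is fused to IkappaBalpha; red CBR luminescence normalised the signal, and concentration-effect curves were fitted to fusion, red and ratio data.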
RORgamma inh: blocks mouse ROR gamma transcriptional activity | P51450 | Drosophila S2 Gal4-RORgamma UAS-luciferase reporter, 20 h | Potency, µM (titrated, usually from 53.6 µM), inactives show at the highest dose activity change, negative = inhibition, hits mostly inhibitors | hit rate 5.4% among 310,000 | AID 2551; further: on the % scale 0 is the no-effect control and ±100 the full control effect; nearly all actives have a fitted effect of over 60% in size
Target sequence (P51450 whole entry, looked up, the tested form may be a part): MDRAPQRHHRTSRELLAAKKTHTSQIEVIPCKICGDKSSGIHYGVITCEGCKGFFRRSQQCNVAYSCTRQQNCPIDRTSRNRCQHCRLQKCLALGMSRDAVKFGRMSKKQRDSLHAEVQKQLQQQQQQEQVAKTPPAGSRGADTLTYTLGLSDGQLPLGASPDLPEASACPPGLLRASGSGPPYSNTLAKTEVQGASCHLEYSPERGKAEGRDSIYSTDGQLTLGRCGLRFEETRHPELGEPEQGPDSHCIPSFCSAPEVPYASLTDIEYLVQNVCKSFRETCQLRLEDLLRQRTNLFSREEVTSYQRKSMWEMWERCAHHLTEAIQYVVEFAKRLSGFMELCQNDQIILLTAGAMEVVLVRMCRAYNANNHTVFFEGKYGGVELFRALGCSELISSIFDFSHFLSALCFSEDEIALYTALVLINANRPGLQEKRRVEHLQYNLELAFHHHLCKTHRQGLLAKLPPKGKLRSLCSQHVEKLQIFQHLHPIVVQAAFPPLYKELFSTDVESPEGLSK
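Drosophila Schneider cells stably carrying a metallothionein-driven Gal4 DBD–ROR gamma fusion and a UAS-Photinus luciferase reporter were exposed to compound for 1 hr, then induced with copper sulfate (700 uM final) for 20 hr at ambient temperature before luminescence reading.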
uPA generation: inhibitors of cell surface uPA generation; cell surface uPA generation assay, qHTS; Potency, µM (top dose mostly 38.3 µM), without a hit: at the highest dose activity change, negative = inhibition, hits mostly inhibitors; hit rate 0.31% among 330,000; active means well fitted inhibition curve with a large enough effect; inconclusive means small, poorly fitted or top-dose-only effect; inactive means no such curve, though single readings can be large or run the other way; tested in mouse RAW 264.7 cells; further: on the % scale 0 is the no-effect control and ±100 the full control effect; nearly all actives have a fitted effect of over 55% in size
Gal4-VP16 FLuc: counter-screen for ROR gamma inhibitors: Gal4-VP16 reporter. Drosophila S2 Gal4-VP16 UAS-luciferase, luminescence, 20 h. Potency, µM (titrated, usually from 53.6 µM), without a hit: at the top dose activity, negative = inhibition, actives largely listed as inhibitors. hit rate 3.5% among 310,000;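 further: Gal4-VP16 expression switched on by copper sulfate through the metallothionein promoter; on the % scale 0 is the no-effect control and ±100 the full control effect; nearly all actives have a fitted effect of over 50% in size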
Starred values were filed as active, the others as inactive; ? = inconclusive; nt = no result given; [ ] = another dose, or the depositor's remark. Unless noted, the call rests on the fitted dose curve; in most records, active means well fitted curve in the direction sought with a large enough effect; inconclusive means small, poorly fitted or top-dose-only effect, or another doubt; inactive means no such curve, though single readings can be large; an effect the other way counts as inactive or inconclusive. Potency means the concentration at half of the fitted maximal effect.

SMILES | Integrin act MD | Mito fusion act | BCR signal inh | RORgamma inh | uPA generation | Gal4-VP16 FLuc
CCCC[n+]1ccn(C2=C([O-])c3ccccc3C(=O)/C2=N\S(=O)(=O)c2ccc(Cl)cc2)c1 | 9% | -2% | 8% | 1.6µM* | ? | ?
CC(=O)Oc1cc2c(cc1Cl)C1(CC(c3ccccc3Cl)O2)CC(C)(C)NC(=S)N1 (stereo unspecified) | -40% | 3% | ? | 10µM* | -6% | ?
Cn1c(=O)c2c(nc(NCc3ccco3)n2CCc2ccccc2)n(C)c1=O | -55% | 1% | 0% | 13µM* | -7% | 7.9µM*
Cc1ccc(CCNC(=O)c2cc(-c3ccncc3)nc3ccccc23)cc1 | -34% | 7% | 4% | 15% | 14% | 1%
CCOC(=O)c1c(C)[nH]c(C2=NNC(=Nc3ccccc3)SC2)c1C | -37% | 6% | 23% | ? | ? | 11µM*
O=C(Nc1ccc(S(=O)(=O)NC2=NCCCCC2)cc1)c1cccs1 | -34% | nt | 3% | nt | 11% | nt
O=C(Nc1nc(-c2ccccn2)cs1)c1cc(Cl)ccc1[N+](=O)[O-] | -51% | -6% | ? | 1.1µM* | 8% | 2.8µM*
CC(O)CCC(=O)NNC1CC(=O)N(c2ccccc2)C1=O (stereo unspecified) | -17% | -1% | -4% | -1% | 4% | -6%
CCOc1ccc(C(=O)NC(=S)NC2CCCC2)cc1[N+](=O)[O-] | -19% | -7% | 6% | 5µM* | -1% | 16µM*
C=CCn1cc(C(=O)OC)c(=O)c2cc(S(=O)(=O)N(CC)CC)ccc21 | 0% | 0% | ? | 2% | -1% | ?
Cc1cccc(C(=O)NC(=S)N2CCc3ccccc3C2)c1 | -21% | 29% | ? | 1.4µM* | 0% | 3.5µM*
COC(=O)C1=C[C@@H](C(=O)OC)[C@@H]2C3=C(C(=O)[C@@]2(C)NC(=O)c2ccccc2)[C@H](C)C(C(=O)OC)=C(C(=O)OC)[C@@H]3C1 | 0% | nt | nt | nt | 6% | nt
c1ccc(-c2[nH]ncc2-c2ccnc3ccccc23)nc1 | nt | nt | nt | 2µM* | nt | 3.2µM*
O=C(O)c1c(Sc2ccccc2)c2cc(Cl)ccc2n1Cc1ccc(Cl)cc1 | nt | nt | nt | 19% | nt | -23%
CC(C)C(=O)Nc1cccc(NC(=S)NC(=O)c2cccs2)c1 | 29% | -3% | ? | -40% | -11% | ?
C/C(=N/NC(=O)c1ccc(C)s1)c1cccnc1 | 6% | -2% | ? | -26% | -23% | 7%
C=CCn1c(-c2cccc(S(=O)(=O)N(CC)CC)c2)n[nH]c1=S | 12% | -1% | 5% | ? | -4% | 2%
O=C(/C=C/c1ccccc1)NC(=S)Nc1ccccc1O | -58% | -12% | ? | ? | -8% | ?
COc1ccc(Cl)cc1NC(=O)C/C(C)=N/NC(=O)COc1ccc(C)cc1 | -12% | -1% | -15% | 11µM* | 5% | -2%
CCOC(=O)/C(=N\Nc1ncnc2ccccc12)c1ccc(OC)cc1 | 0% | -7% | ? | 7.1µM* | 2% | 14µM*
Cn1c(N/N=C/c2cc3ccccc3nc2Cl)nc2ccccc21 | 3% | -13% | ? | 1.1µM* | -8% | 1.3µM*
COc1ccc([C@]23Cc4ccccc4C(O2)C2=C(CC4(CCCCC4)OC2=O)O3)cc1 | nt | 0%[9.22 µM] | 28%[9.22 µM] | 19%[10 µM] | nt | ?
COc1cccc(CNC(=O)CN2C(=O)N(c3ccc(C)cc3C)S(=O)(=O)c3ccccc32)c1OC | nt | nt | -2% | nt | nt | nt
O=c1c(-c2ccccc2)nc2cncnc2n1Cc1ccccc1 | nt | nt | nt | 16% | nt | 5%
O=C1C=C(c2ccccc2)CC(/C=C/c2ccccc2)C1 (stereo unspecified) | -14% | 16µM* | 3% | 11% | 3% | 0%
SMILES | Integrin act MD | Mito fusion act | BCR signal inh | RORgamma inh | uPA generation | Gal4-VP16 FLuc
Cc1ccc(O)c(/C=N/NC(=O)Cc2ccc(Cl)cc2)c1 | -13% | -1% | -2% | 0.63µM* | ? | 0.63µM*
CC(=O)Nc1ccc(S(=O)(=O)N2c3ccc(F)cc3CCC2C)cc1 (stereo unspecified) | -24% | nt | nt | nt | 4.5µM* | nt
CN(CC(=O)Nc1ccccc1Cl)C(=O)COC(=O)Cc1c(F)cccc1Cl | -40% | -3% | 4% | 10µM* | -4% | ?
Oc1ccc(Cl)cc1C1=NNC(c2cccs2)C1 (stereo unspecified) | 0% | 10% | ? | 5µM* | -5% | ?
NC(=O)CC(NC(=O)c1ccccc1)c1ccc(N2CCC(Cc3ccccc3)CC2)c([N+](=O)[O-])c1 (stereo unspecified) | -45% | -1% | ? | ? | ? | 11µM*
CCOc1ccc(/C=N/NC(=S)NC2CC3C=CC2C3)cc1 (stereo unspecified) | 20% | -10% | -27% | 1µM* | 8% | 3.2µM*
Cc1cnc(CNc2nc(-c3cccc(NS(C)(=O)=O)c3)nc3ccccc23)cn1 | nt | nt | nt | -11% | nt | 2%
CCNC(=S)N/N=C/c1sc(N2CCCCC2)nc1-c1cccs1 | 10% | -12% | ? | ? | -6% | 18µM*
COc1ccc(-n2c(=S)[nH]c3ncccc3c2=O)cc1 | 6% | 2% | 9% | ? | 10% | -2%
Fc1c(F)c(F)c(/C=N/NC(=S)Nc2cccnc2)c(F)c1F | -54% | -3% | ? | 2.5µM* | -1% | 3.5µM*
COc1c(OC)c(O)c2c(=O)cc(-c3c(O)cccc3O)oc2c1OC | -16% | -1% | 11% | ? | 7.1µM* | 2%
CCOC(=O)CC(=O)Nc1ccc(Br)cc1C(=O)O | 29% | -7% | ? | 1.6µM* | 5% | -19%
CC(=O)Nc1cc(C)nn1-c1nc(C)cc(C)n1 | -6% | 3% | 9% | ? | -5% | 0%
COCC(=O)N[C@@H]1c2ccccc2CC[C@@H]1OCc1ccccc1 | 11% | nt | 1% | nt | -2% | nt
CCOC(=O)C1(CCOc2ccccc2)CCN(Cc2nccn2CC)CC1 | 0% | -4% | ? | 5µM* | -2% | ?
Cc1ccccc1OCC(=O)Nc1nc2ccccc2[nH]1 | ? | 3% | ? | 7.1µM* | nt | ?
Cn1c(N2CCOCC2)c(/C=N/OC(=O)c2ccc(F)cc2)c2ccccc21 | -29% | -7% | -21% | 0.63µM* | nt | 2.2µM*
CN(C(=S)NC(=O)Cc1ccccc1)c1ccccc1 | -5% | 3% | ? | 10µM* | nt | ?

Screening results deposited in PubChem by National Center for Advancing Translational Sciences (NCATS).
